In PubChem BioAssay (EPA / NIEHS) one finds outcome and AC50 data, which are given here for six compounds.

Assay [1] deals with human Retinoid X Receptor beta (RXRb), RXRB (gene 6257) (UniProt P28702). Description: ATG_RXRb_TRANS: Attagene TRANS-FACTORIAL HepG2 Assay for human Retinoid X Receptor beta (RXRb) (AID 2283013; active = hit-call score of the fitted dose curve at least 0.9, where 1 is the maximum). In a few lines:
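Readout is reporter transcript induction after 24 h dosing. It is measured by RT-PCR of total RNA followed by fluorescent capillary electrophoresis. HepG2 liver cells carry transfected multiple reporter units driven by an exogenous RXRb-Gal4 fusion; activity is relative to DMSO.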

Assay [2] addresses human Thyroid Receptor alpha (THRa1), THRA (gene 7067) (UniProt P10827). Description: ATG_THRa1_TRANS: Attagene TRANS-FACTORIAL HepG2 Assay for human Thyroid Receptor alpha (THRa1) (AID 2283014; active = hit-call score of the fitted dose curve at least 0.9, where 1 is the maximum). In a few lines:
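Measured here is mRNA from a GAL4-UAS reporter in transfected HepG2 cells carrying a Gal4-fused receptor, 24 h post-dose. DMSO served as negative control and baseline.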

Read-out in assay [3]: E-selectin (Homo sapiens) (UniProt P16581)
Description: BSK_3C_Eselectin: BioMAP Diversity Plus: 3C Assay for Eselectin Biomarker Activity (AID 2283015). Particulars: primary human endothelial cells (HUVEC); actives raise or lower the signal. In a few lines:
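Endpoint derived by bidirectional fitting against DMSO vehicle; signal is ELISA-detected E-selectin from primary HUVEC at 24 h post-dosing, with parallel SRB staining (0.1% SRB, 560 nm) flagging cytotoxicity.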

Read-out in assay [4]: Interleukin-1 alpha (IL1a), IL1A (gene 3552)
Briefly: BSK_BE3C_IL1a: BioMAP Diversity Plus: BE3C Assay for Interleukin-1 alpha (IL1a) Biomarker Activity (AID 2283016). Particulars: primary human bronchial epithelial cells; actives raise or lower the signal. In a few lines: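 IL-1a measured by ELISA after 24 h treatment of human primary bronchial epithelial cells, with gain or loss of signal fitted versus DMSO. Parallel cultures stained with SRB gauge overt cytotoxicity.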

Read-out in assay [5]: Monocyte Chemoattractant Protein-1 (MCP1), CCL2 (gene 6347)
Briefly: BSK_3C_MCP1: BioMAP Diversity Plus: 3C Assay for Monocyte Chemoattractant Protein-1 (MCP1) Biomarker Activity (AID 2283017). The note with it: primary human endothelial cells (HUVEC); actives raise or lower the signal. The gist of the method: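 Using human vascular primary endothelium, researchers measured MCP-1 by ELISA 24 h after treatment, with DMSO serving as negative control for bidirectional fitting.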

Read-out in assay [6]: Monocyte Chemoattractant Protein-1 (MCP1), CCL2 (gene 6347)
Briefly: BSK_4H_MCP1: BioMAP Diversity Plus: 4H Assay for Monocyte Chemoattractant Protein-1 (MCP1) Biomarker Activity (AID 2283018). The note with it: primary human endothelial cells (HUVEC); actives raise or lower the signal. The gist of the method: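 ELISA of MCP-1 (CCL2) 24 h after chemical dosing of HUVEC in the BioMAP 4H system. Gain or loss versus DMSO fitted; parallel SRB staining (560 nm) tracked overt cytotoxicity.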

Read-out in assay [7]: Human Leukocyte Antigen - DR isotype (HLADR), HLA-DRA (gene 3122)
Description: BSK_3C_HLADR: BioMAP Diversity Plus: 3C Assay for Human Leukocyte Antigen - DR isotype (HLADR) Biomarker Activity (AID 2283019). Particulars: primary human endothelial cells (HUVEC); actives raise or lower the signal. The gist of the method: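 Compound added to primary HUVEC cultures, 24 h incubation, then HLA-DR determined by ELISA; endpoint derived by bidirectional fitting relative to DMSO negative control.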

Read-out in assay [8]: Interleukin-8 (IL8), CXCL8 (gene 3576)
Briefly: BSK_3C_IL8: BioMAP Diversity Plus: 3C Assay for Interleukin-8 (IL8) Biomarker Activity (AID 2283020). The note with it: primary human endothelial cells (HUVEC); actives raise or lower the signal. In a few lines: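 IL-8 was measured by ELISA in HUVEC cultures 24 h after chemical dosing, with gain or loss of signal fitted relative to DMSO. Parallel SRB total-protein staining tracked overt cytotoxicity.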

Read-out in assay [9]: Monokine induced gamma interferon (MIG), CXCL9 (gene 4283)
Description: BSK_3C_MIG: BioMAP Diversity Plus: 3C Assay for Monokine induced gamma interferon (MIG) Biomarker Activity (AID 2283021).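 For AC50: MIG protein level measured by immunoassay in the treated endothelial cultures.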 Particulars: primary human endothelial cells (HUVEC); actives raise or lower the signal. The gist of the method:
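ELISA measurement of MIG in human umbilical vein endothelial cells 24 h after treatment. Cytotoxicity tracked by SRB staining in parallel cultures; gain or loss of signal fitted relative to DMSO.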

The target in assay [10] is human Vitamin D Receptor (VDR), VDR (gene 7421) (UniProt P11473). Description: ATG_VDR_TRANS: Attagene TRANS-FACTORIAL HepG2 Assay for human Vitamin D Receptor (VDR) (AID 2283022; active = hit-call score of the fitted dose curve at least 0.9, where 1 is the maximum). In a few lines: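 Multiplexed TRANS reporter in HepG2; 24 h treatment; reporter mRNA by RT-PCR plus capillary electrophoresis; upregulation scored relative to DMSO.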
Assay [11] in a line: BSK_3C_SRB: Viability Assessment in the BioMAP Diversity Plus: 3C Assay (AID 2283023).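 Note: cells read 24 h after compound dosing; fitted both ways against DMSO so a hit may be signal rise or drop.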 Particulars: primary human endothelial cells (HUVEC). The gist of the method: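 Overt cytotoxicity is gauged in parallel confluent HUVEC cultures by SRB total-protein staining at the time of biomarker measurement, 24 h after dosing. Gain or loss of signal is fitted versus DMSO.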
Read-out in assay [12]: Matrix Metallopeptidase 1 (MMP1), MMP1 (gene 4312)
Description: BSK_BE3C_MMP1: BioMAP Diversity Plus: BE3C Assay for Matrix Metallopeptidase 1 (MMP1) Biomarker Activity (AID 2283024). The note with it: primary human bronchial epithelial cells; actives raise or lower the signal. In a few lines: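 ELISA measurement of MMP-1 after 24 h compound exposure of primary human bronchial epithelial cells. Changes in either direction fitted relative to DMSO; parallel SRB staining checked overt cytotoxicity.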

Assay [13] can be described thus: BSK_3C_Vis: BioMAP Diversity Plus: 3C Assay for Morphology Visualization (AID 2283025).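 Note: light microscopy image of cell morphology used as background control; fitted both ways so gain or loss versus DMSO counts.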 The note with it: primary human endothelial cells (HUVEC). The gist of the method:
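Light-microscopy visualization of HUVEC cultures at 24 h post-treatment, with DMSO as baseline for bidirectional fitting.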

Read-out in assay [14]: Pselectin, SELP (gene 6403)
Description: BSK_4H_Pselectin: BioMAP Diversity Plus: 4H Assay for Pselectin Biomarker Activity (AID 2283026). The note with it: primary human endothelial cells (HUVEC); actives raise or lower the signal. The gist of the method: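 ELISA of surface P-selectin on HUVEC, 24 h after dosing, with parallel SRB staining (0.1% after 10% TCA fixation, 560 nm) for overt cytotoxicity. Activity fitted in both directions relative to DMSO.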

Assay [15] can be described thus: BSK_4H_SRB: Viability Assessment in the BioMAP Diversity Plus: 4H Assay (AID 2283027).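 For AC50: curves fitted both ways versus DMSO so AC50 may be loss or gain.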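 Note: cells exposed to compound for 24 h before staining.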 The note with it: primary human endothelial cells (HUVEC). The gist of the method:
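HUVEC, 24 h post-dose; 10% TCA fix, 0.1% SRB stain, A560 nm. Total protein = overt cytotoxicity, parallel to biomarker read. Bidirectional fit vs DMSO baseline.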

A short description of assay [16]: BSK_BE3C_SRB: Viability Assessment in the BioMAP Diversity Plus: BE3C Assay (AID 2283028).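 For AC50: fitted both ways so AC50 may mark signal gain or loss versus DMSO.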 The note with it: primary human bronchial epithelial cells. The gist of the method: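 SRB total-protein staining (0.1%, after TCA fixation) of chemically dosed human bronchial epithelial primary cells at 24 h; DMSO serves as the negative control for bidirectional curve fitting.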

Read-out in assay [17]: Thrombomodulin, THBD (gene 7056)
Briefly: BSK_3C_Thrombomodulin: BioMAP Diversity Plus: 3C Assay for Thrombomodulin Biomarker Activity (AID 2283029). The note with it: primary human endothelial cells (HUVEC); actives raise or lower the signal. In a few lines: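 ELISA measurement of thrombomodulin on HUVEC surface 24 h after chemical dosing; activity fitted in both directions relative to DMSO vehicle.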

Read-out in assay [18]: Urokinase-type plasminogen activator receptor (uPAR), PLAUR (gene 5329)
Briefly: BSK_4H_uPAR: BioMAP Diversity Plus: 4H Assay for Urokinase-type plasminogen activator receptor (uPAR) Biomarker Activity (AID 2283030). The note with it: primary human endothelial cells (HUVEC); actives raise or lower the signal. In a few lines:
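Endpoint derived via bidirectional curve fitting against DMSO baseline; readout was ELISA detection of uPAR on umbilical vein endothelial cells at 24 h post-treatment, with SRB-stained parallel cultures assessing cytotoxicity.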

Read-out in assay [19]: Human Leukocyte Antigen - DR isotype (HLADR), HLA-DRA (gene 3122)
Description: BSK_BE3C_HLADR: BioMAP Diversity Plus: BE3C Assay for Human Leukocyte Antigen - DR isotype (HLADR) Biomarker Activity (AID 2283032). Particulars: primary human bronchial epithelial cells; actives raise or lower the signal. In a few lines: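 Cell-surface HLA-DR ELISA readout at 24 h after dosing in the BE3C primary human lung bronchial epithelial system; gain or loss of signal against DMSO, with parallel sulforhodamine B staining of total protein for overt cytotoxicity.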

Read-out in assay [20]: Vascular endothelial growth factor receptor 2 (Homo sapiens) (UniProt P35968)
Briefly: BSK_4H_VEGFRII: BioMAP Diversity Plus: 4H Assay for Vascular endothelial growth factor receptor 2 (VEGFR2) Biomarker Activity (AID 2283031). The note with it: primary human endothelial cells (HUVEC); actives raise or lower the signal. In a few lines: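 In this multiplexed HUVEC system, biomarker ELISA was performed after 24 h chemical exposure. Parallel SRB staining (TCA fixation, 560 nm) tracked cytotoxicity; DMSO served as baseline.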

Records with an inconclusive call do not appear. A structure can be active in one record and inactive in another. The source made the active and inactive calls. Rule for the calls, unless noted: active = hit-call score of the fitted dose curve at least 0.9, where 1 is the maximum; inactive = score below 0.9.

Sequence of human Thyroid Receptor alpha (THRa1), THRA (gene 7067) (P10827 whole entry, looked up, the tested form may be a part): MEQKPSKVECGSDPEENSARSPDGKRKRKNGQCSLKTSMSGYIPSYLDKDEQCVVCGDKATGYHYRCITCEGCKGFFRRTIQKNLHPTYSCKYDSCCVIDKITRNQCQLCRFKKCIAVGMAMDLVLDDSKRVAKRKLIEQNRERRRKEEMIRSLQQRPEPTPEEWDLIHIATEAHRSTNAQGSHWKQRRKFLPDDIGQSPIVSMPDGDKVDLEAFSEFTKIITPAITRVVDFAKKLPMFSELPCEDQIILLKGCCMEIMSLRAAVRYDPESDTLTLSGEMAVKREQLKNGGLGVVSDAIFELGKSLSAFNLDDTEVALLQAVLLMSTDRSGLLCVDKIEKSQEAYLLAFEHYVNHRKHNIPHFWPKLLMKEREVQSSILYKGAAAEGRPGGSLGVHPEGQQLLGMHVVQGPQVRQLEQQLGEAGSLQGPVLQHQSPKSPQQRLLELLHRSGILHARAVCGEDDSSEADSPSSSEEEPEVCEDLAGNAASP
Sequence of human Retinoid X Receptor beta (RXRb), RXRB (gene 6257) (P28702 whole entry, looked up, the tested form may be a part): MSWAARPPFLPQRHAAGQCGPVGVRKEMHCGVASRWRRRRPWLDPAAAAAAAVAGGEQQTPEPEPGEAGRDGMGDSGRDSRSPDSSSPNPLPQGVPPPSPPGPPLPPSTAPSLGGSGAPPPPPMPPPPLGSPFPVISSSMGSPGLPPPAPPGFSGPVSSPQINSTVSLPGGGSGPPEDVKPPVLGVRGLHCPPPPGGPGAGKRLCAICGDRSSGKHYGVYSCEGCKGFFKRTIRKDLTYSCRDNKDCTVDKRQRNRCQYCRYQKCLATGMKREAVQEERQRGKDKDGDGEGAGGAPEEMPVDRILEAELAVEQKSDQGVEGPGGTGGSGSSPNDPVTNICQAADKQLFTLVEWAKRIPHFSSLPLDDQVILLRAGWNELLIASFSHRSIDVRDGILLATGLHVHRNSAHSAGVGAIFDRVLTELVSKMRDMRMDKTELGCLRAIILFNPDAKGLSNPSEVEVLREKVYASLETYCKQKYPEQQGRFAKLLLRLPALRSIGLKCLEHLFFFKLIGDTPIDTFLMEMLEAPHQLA
Sequence of human Vitamin D Receptor (VDR), VDR (gene 7421) (P11473 whole entry, looked up): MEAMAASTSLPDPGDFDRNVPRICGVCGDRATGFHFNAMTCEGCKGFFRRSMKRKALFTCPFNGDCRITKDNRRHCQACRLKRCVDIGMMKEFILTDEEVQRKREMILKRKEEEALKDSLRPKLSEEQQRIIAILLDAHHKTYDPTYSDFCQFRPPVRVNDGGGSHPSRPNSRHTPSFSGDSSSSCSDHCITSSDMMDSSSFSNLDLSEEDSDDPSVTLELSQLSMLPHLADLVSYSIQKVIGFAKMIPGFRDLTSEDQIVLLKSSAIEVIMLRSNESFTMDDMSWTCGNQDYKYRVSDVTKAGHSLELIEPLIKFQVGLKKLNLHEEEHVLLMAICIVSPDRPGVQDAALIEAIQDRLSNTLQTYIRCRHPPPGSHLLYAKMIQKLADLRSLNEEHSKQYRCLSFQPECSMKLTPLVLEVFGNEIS
Sequence of E-selectin (Homo sapiens) (P16581 whole entry, looked up): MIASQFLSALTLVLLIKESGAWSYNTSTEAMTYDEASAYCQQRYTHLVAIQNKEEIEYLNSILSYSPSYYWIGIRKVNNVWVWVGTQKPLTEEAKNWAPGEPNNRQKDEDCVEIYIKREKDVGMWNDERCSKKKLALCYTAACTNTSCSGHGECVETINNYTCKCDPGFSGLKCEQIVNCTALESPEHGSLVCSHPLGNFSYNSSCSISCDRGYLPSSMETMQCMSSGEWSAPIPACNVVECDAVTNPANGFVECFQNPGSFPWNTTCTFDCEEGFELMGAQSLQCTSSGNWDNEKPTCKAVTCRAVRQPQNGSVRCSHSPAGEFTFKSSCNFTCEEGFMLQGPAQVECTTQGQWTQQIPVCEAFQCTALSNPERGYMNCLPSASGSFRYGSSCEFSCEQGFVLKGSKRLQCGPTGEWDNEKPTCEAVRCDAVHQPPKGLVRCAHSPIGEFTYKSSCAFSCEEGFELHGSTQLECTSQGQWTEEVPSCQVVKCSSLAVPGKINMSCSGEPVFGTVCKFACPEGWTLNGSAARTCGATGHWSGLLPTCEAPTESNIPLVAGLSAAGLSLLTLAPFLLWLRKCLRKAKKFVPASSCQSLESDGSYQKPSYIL

For the compound `O=C(c1ccccc1)C(Cl)Cl`, the compound was called inactive in [1] and in assay [2].
In the case of `NNC(=S)NN`, the result in assay [1] and in assay [2] was inactive.
With `CCCCCCCCc1ccc(O)cc1`, the concentration at half-maximal activity (AC50) in [1] is 24.5 µM (active); in [2], 43.7 µM (active); in [3], 31.7 µM (active); in assay [4], 32.6 µM (active); in [5] it was 34.1 µM (active); in assay [6] it was 20.1 µM (active). Besides, the AC50 in assay [7] is 31.5 µM (active); in [8], 34.6 µM (active); in assay [9] it was 36 µM (active); in assay [11], 31.2 µM (active); in assay [12] it was 31.7 µM (active); in [13], 39.3 µM (active). Moreover, the concentration at half-maximal activity (AC50) is 25.6 µM (active) in [14]; 34.3 µM (active) in [15]; 34.9 µM (active) in assay [16]; 34.3 µM (active) in [17]; 37.2 µM (active) in [18]; 33 µM (active) in assay [19]. Moreover, the result in assay [2] and in assay [10] was inactive.
In the case of `Nc1ccc(Cl)cc1C(=O)c1ccccc1`, the concentration at half-maximal activity (AC50) in [1] was 21.9 µM (active). For the same compound, in [2], the outcome was inactive.
In the case of `CNC(=O)O/N=C/C(C)(C)S(C)=O` (stereo not drawn), the result in assay [1] and in assay [2] was inactive.
As to `CCOP(=S)(OCC)Oc1nc(Cl)c(Cl)cc1Cl`, the half-maximal activity concentration (AC50) in [1] was 30.9 µM (active); in assay [3] it was 37.1 µM (active); in assay [5], 33.1 µM (active); in [6], 20 µM (active); in assay [7] it was 28.2 µM (active); in assay [8] it was 31.1 µM (active). Further, the figures for the AC50 in assay [11], in assay [13] and in assay [14] were 30.2 µM (active), 39 µM (active) and 32 µM (active), respectively. Also, the result in assay [2], in assay [4], in assay [9], in assay [10], in assay [12] and in assay [15] was inactive. The outcome in [16], in assay [17], in assay [18], in [20] and in assay [19] was inactive.

Usually AC50 stands for the concentration at which the activity in the assay is half-maximal.
